Where a name gives a salt, the structure may show the parent alone.
Each compound was assayed on Saccharomyces cerevisiae BY4741 SeMeCo community (assay: z-score of subpopulation abundance vs DMSO median, subpopulation auxotrophic for UM; higher = larger share of this subpopulation than in DMSO controls). Settings: 10 µM; 24 h; SM minimal medium; subpopulation (auxotrophy): UM.
Description: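 Fluorescent four-plasmid SeMeCo (self-establishing metabolically cooperating S. cerevisiae BY4741 community; plasmids pH-mRuby2, pL-mWasabi, pU-eCFP, pM-TagRFP657) was grown 24 h in minimal SM medium with each Selleck FDA-approved drug at 10 µM in 384-well plates. Cells were fixed and imaged by high-content confocal microscopy. For each auxotrophic subpopulation (and the prototroph), a z-score gives the deviation from the DMSO vehicle-control population median.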
COc1ccnc(C[S+]([O-])c2nc3cc(-n4cccc4)ccc3[nH]2)c1C (stereo not given) [Ilaprazole] was tested, and the “z-score of subpopulation abundance” value was -1.96.
For OCCN1CCN(CCCN2c3ccccc3Sc3ccc(Cl)cc32)CC1 [Perphenazine], the “z-score of subpopulation abundance” value was 0.06.
For CC1(C)[C@H](C(=O)O)N2C(=O)C[C@H]2S1(=O)=O [Sulbactam sodium], the “z-score of subpopulation abundance” value was 1.22.
For CCCCOc1ccc(C(=O)CCN2CCCCC2)cc1 [Dyclonine HCl], the “z-score of subpopulation abundance” value was -0.42.
For CC1(C)S[C@@H]2[C@H](NC(=O)[C@H](NC(=O)N3CCN(S(C)(=O)=O)C3=O)c3ccccc3)C(=O)N2[C@H]1C(=O)O [Mezlocillin Sodium], the “z-score of subpopulation abundance” value was -0.36.
Clc1ccccc1C(c1ccccc1)(c1ccccc1)n1ccnc1 [Clotrimazole] was tested, and the “z-score of subpopulation abundance” value was 18.8.
For O=C1c2c(O)ccc(O)c2C(=O)c2c(NCCNCCO)ccc(NCCNCCO)c21 [Mitoxantrone 2HCl], the “z-score of subpopulation abundance” value was -8.31.
OC1(c2ccc(Cl)c(C(F)(F)F)c2)CCN(CCCC(c2ccc(F)cc2)c2ccc(F)cc2)CC1 [Penfluridol] was tested, and the “z-score of subpopulation abundance” value was 2.69.
In the case of CCCCN1CCCC[C@H]1C(=O)Nc1c(C)cccc1C [Levobupivacaine HCl], the “z-score of subpopulation abundance” value is reported as -0.49.
In the case of N=C(N)NC(=O)c1nc(Cl)c(N)nc1N [Amiloride HCl], the “z-score of subpopulation abundance” value is reported as -1.89.
With CC(C)c1c(C(=O)Nc2ccccc2)c(-c2ccccc2)c(-c2ccc(F)cc2)n1CC[C@@H](O)C[C@@H](O)CC(=O)O [Atorvastatin] the “z-score of subpopulation abundance” value was 1.48.
In the case of COc1ccccc1N1CCN(CCCNc2cc(=O)n(C)c(=O)n2C)CC1 [Urapidil HCl], the “z-score of subpopulation abundance” value is reported as 0.
In the case of CO/N=C(\C(=O)N[C@@H]1C(=O)N2C(C(=O)O)=CCS[C@H]12)c1csc(N)n1 [Ceftizoxime], the “z-score of subpopulation abundance” value is reported as -0.98.
O=c1[nH]c2ccccc2n1CCN1CCN(c2cccc(C(F)(F)F)c2)CC1 [Flibanserin] was tested, and the “z-score of subpopulation abundance” value was 0.43.
For COc1cc2c(cc1OC)C(=O)C(CC1CCN(Cc3ccccc3)CC1)C2 (stereo not given) [Donepezil], the “z-score of subpopulation abundance” value was -0.49.
For C=CCCCCCCCCC(=O)[O-].C=CCCCCCCCCC(=O)[O-].[Zn+2] [Zinc Undecylenate], the “z-score of subpopulation abundance” value was -2.31.
CC(C)c1nc(N(C)S(C)(=O)=O)nc(-c2ccc(F)cc2)c1/C=C/[C@@H](O)C[C@@H](O)CC(=O)O [Rosuvastatin] was tested, and the “z-score of subpopulation abundance” value was 1.
For CC(=O)OC1CC2(C)C(CC(O)C3C4(C)CCC(O)C(C)C4CCC32C)C1=C(CCC=C(C)C)C(=O)O (stereo not given) [Fusidine], the “z-score of subpopulation abundance” value was -0.42.
CNCCCC1c2ccccc2C=Cc2ccccc21 [Protriptyline hydrochloride] was tested, and the “z-score of subpopulation abundance” value was 0.52.
NC12CC3CC(CC(C3)C1)C2 [Amantadine HCl] was tested, and the “z-score of subpopulation abundance” value was -0.27.
In the case of CCCN1C[C@H](C)[C@@H](O)[C@](C)(O)[C@@H](CC)OC(=O)[C@H](C)[C@@H](O[C@H]2C[C@@](C)(OC)[C@@H](O)[C@H](C)O2)[C@H](C)[C@@H](O[C@@H]2O[C@H](C)C[C@H](N(C)C)[C@H]2O)[C@](C)(O)C[C@H]1C [Gamithromycin], the “z-score of subpopulation abundance” value is reported as -0.02.
O=C(CCCN1CCC(O)(c2ccc(Cl)cc2)CC1)c1ccc(F)cc1 [Haloperidol] was tested, and the “z-score of subpopulation abundance” value was -0.69.
For CN1CCCN=C1/C=C/c1cccc(O)c1 [Oxantel Pamoate], the “z-score of subpopulation abundance” value was -1.73.
For NC(=O)OCC(COC(N)=O)c1ccccc1 [Felbamate], the “z-score of subpopulation abundance” value was -0.58.
In the case of CO[C@@]1(NC(=O)Cc2cccs2)C(=O)N2C(C(=O)O)=C(COC(N)=O)CS[C@@H]21 [Cefoxitin sodium], the “z-score of subpopulation abundance” value is reported as -0.63.
In the case of CC1(C)S[C@@H]2[C@H](NC(=O)[C@H](N)c3ccccc3)C(=O)N2[C@H]1C(=O)O [Ampicillin sodium], the “z-score of subpopulation abundance” value is reported as -0.31.
C=C1CCC2C(C)(CO)C(O)CCC2(C)C1CC=C1C=COC1=O (stereo not given) [Dehydroandrographolide] was tested, and the “z-score of subpopulation abundance” value was 0.16.
With CC(=O)Oc1ccccc1C(=O)O [Aspirin] the “z-score of subpopulation abundance” value was -0.21.
In the case of CC1(C)S[C@@H]2[C@H](NC(=O)[C@H](C(=O)O)c3ccsc3)C(=O)N2[C@H]1C(=O)O [Ticarcillin sodium], the “z-score of subpopulation abundance” value is reported as -0.45.
In the case of CN(C/C=C/C#CC(C)(C)C)Cc1cccc2ccccc12 [Terbinafine HCl], the “z-score of subpopulation abundance” value is reported as 1.94.
With CC(=O)C1C(=O)C=C(C)OC1=O (stereo not given) [Sodium dehydroacetate] the “z-score of subpopulation abundance” value was 0.54.
With Nc1ccc(/N=N/c2ccccc2)c(N)n1 [Phenazopyridine HCl] the “z-score of subpopulation abundance” value was -2.74.
O=C1Cc2cc(CCN3CCN(c4nsc5ccccc45)CC3)c(Cl)cc2N1 [Ziprasidone HCl] was tested, and the “z-score of subpopulation abundance” value was -0.51.
In the case of O=C(Cn1ccnc1[N+](=O)[O-])NCc1ccccc1 [Benznidazole], the “z-score of subpopulation abundance” value is reported as 0.13.
For CC#C[C@]1(O)CC[C@H]2[C@@H]3CCC4=CC(=O)CCC4=C3[C@@H](c3ccc(N(C)C)cc3)C[C@@]21C [Mifepristone], the “z-score of subpopulation abundance” value was 0.64.
CC[C@@H]1/C=C(\C)C[C@H](C)C[C@H](OC)[C@H]2O[C@@](O)(C(=O)C(=O)N3CCCC[C@H]3C(=O)O[C@H](/C(C)=C/[C@@H]3CC[C@H](Cl)[C@H](OC)C3)[C@H](C)[C@@H](O)CC1=O)[C@H](C)C[C@@H]2OC [Pimecrolimus] was tested, and the “z-score of subpopulation abundance” value was -0.8.
With COc1ccc(CN2CCN(C(c3ccc(F)cc3)c3ccc(F)cc3)CC2)c(OC)c1OC [Lomerizine 2HCl] the “z-score of subpopulation abundance” value was -0.33.
With COC(=O)Nc1nc2cc(Sc3ccccc3)ccc2[nH]1 [Fenbendazole] the “z-score of subpopulation abundance” value was 0.27.
With COCCCN1CCC(NC(=O)c2cc(Cl)c(N)c3c2OCC3)CC1 [Prucalopride Succinate] the “z-score of subpopulation abundance” value was 1.44.
For Cc1ncc([N+](=O)[O-])n1CCOC(=O)c1ccccc1 [Metronidazole Benzoate], the “z-score of subpopulation abundance” value was -0.26.

From the supplement of paper PMC8975748
